We go through 39 molecules from PubChem BioAssay (NCI).

About 83,000 compounds went through this panel and 20% of them were active in at least one assay; those are over-represented in the sample as a whole.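 A percent growth of 40 corresponds to 60% growth inhibition; 0 means no net growth; -100 means all cells died. Active threshold: below 10.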 Values without a mark were called inactive. The source made the active and inactive calls.

The experiment relates to SF-539 CNS. Briefly: NCI-60 one-dose screen, 48 h (100 = growth as untreated, 0 = no growth, -100 = all killed). The following applies: 10 µM unless noted.
Regarding `CC(=O)O[C@H]1CC[C@]2(C)[C@H]3CC=C4[C@@H]5CC(C)(C)CC[C@]5(C(=O)OCC(COC(=O)C(Cl)Cl)(COC(=O)C(Cl)Cl)NC(=O)C(Cl)Cl)CC[C@@]4(C)[C@]3(C)CC[C@H]2C1(C)C`, the growth is 86.8%.

With `Clc1ccc(Cl)c(N=Cc2ccc3c(c2)OCO3)c1`, the growth is 116%.

Consider `CCN(CC)c1ccc2c(cc1=O)[C@@H](NC(C)=O)CCc1cc(OC)c(OC)c(OC)c1-2`, for which the growth was -3.76% (active).

As to `COc1ccc(CNc2c3ccccc3nc3ccc(OC)cc23)cc1`, the growth is 8.46% (active).

As to `NC(=O)c1ccc[n+](Cc2ccccc2)c1`, the growth is 96.7%.

As to `N/N=C(\C(=N\N)c1ccccc1)c1ccccc1`, the growth is 103%.

For `CC1=C(O)C(=O)CC1`, the growth is 111%.

`CCN(CC)CCCC(C)Nc1ccnc2ccc(Oc3ccccc3)cc12` (centres undefined): the growth is -41.3% (active).

Turning to `COc1cc2ncnc(Nc3ccc(S(=O)(=O)Nc4nccs4)cc3)c2cc1OCCCN1CCOCC1`, the growth was 98.6%.

Turning to `CC(=O)Cc1ccccn1`, the growth was 99.7%.

As to `CC1OC(n2c3ccccc3c3c4c(c5c6ccccc6[nH]c5c32)C(=O)N(CCN[C@H]2CCC[C@@H]2N)C4=O)CC(O)C1O` (some centres undefined), the growth was 35.3%.

Take `O=C(C(=O)N1CCCC1)c1cn(CCCn2cc(C(=O)C(=O)N3CCCC3)c3cc(Br)ccc32)c2ccc(Br)cc12`: the growth was 69.5%.

For the molecule `CCCCCCCOc1cccc(/C=C2\N=C3SCCCN3C2=O)c1`, the growth is 111%.

Consider `COc1ccc(NC(=O)c2sc3c(=O)[nH]c(C(F)(F)F)nc3c2C)cc1`, for which the growth was 114%.

Take `C=C[C@H]1CCC/C=C/[C@@H]2C[C@H](O)C[C@H]2[C@H](O)/C=C/C(=O)O1`: the growth is 35.2%.

On to `C=CC(=O)N1CN(C(=O)C=C)CN(C(=O)C=C)C1`, for which the growth is 71.7%.

Turning to `CC(C)CCSc1nc(Nc2ccccc2)c(C#N)c(-c2ccc(F)cc2)n1`, the growth was 52.7%.

Consider `COC(=O)c1ccc2c(c1)nc(-c1cc3ccccc3[nH]c1=O)n2-c1cc(C(C)(C)C)[nH]n1`, for which the growth was 92.6%.

For the molecule `O=C1NN(C(=O)c2ccccc2)C(c2ccc(Cl)c(Cl)c2)=C/C1=C\c1ccccc1[N+](=O)[O-]`, the growth was 15.2% [6.75 µM].

Consider `O=C(CCl)Nc1ccc2c(c1)C(=O)c1ccccc1C2=O`, for which the growth is -10.5% (active).

In the case of `CCOC(=O)C1C(=O)C=C(c2cc(OC)c(OC)c(OC)c2)CC1c1sc(N(C)Cc2ccccc2)nc1Cl` (centres undefined), the growth was 95.6%.

On to `N/C(=N\OC(=O)c1ccccc1)C(C(=O)NOC(=O)c1ccccc1)C1CCCCC1` (centres undefined), for which the growth was 75.1%.

For `C=C(C)[C@@H]1CC[C@]2(C(=O)O)CC[C@]3(C)[C@H](CC[C@@H]4[C@@]5(C)C[C@@H](CC#Cc6ccc(C(C)=O)s6)[C@H](O)C(C)(C)[C@@H]5CC[C@]43C)[C@@H]12`, the growth is 83.4%.

For the molecule `CC(C)[C@@H]1C=C2CC[C@H]3[C@](C)(CN)CCC[C@]3(C)[C@H]2CC1`, the growth is 102%.

`COc1ccc(-c2cc(-c3cn(-c4cccc(Cl)c4)nc3-c3ccc(OC)cc3)[nH]c(=S)n2)cc1`: the growth is 92.2%.

Consider `CCN1CCN(Cc2ccc(NC(=O)Nc3ccc(-n4ccc5c(NC(=O)c6ccccc6)nccc54)cc3)cc2C(F)(F)F)CC1`, for which the growth is -48.4% (active).

As for `Clc1ccc(C2=NN[C@H](c3cn(-c4ccccc4)nc3-c3ccccc3)C2)cc1`, the growth is 67%.

As for `CC(C)CC1NC(=O)C(CC(C)C)N(CO)C1=O` (centres undefined), the growth was 111%.

`c1ccc(-c2ccc(-c3ccccc3)[nH]2)cc1`: the growth is 93.9%.

Turning to `C=CCN(CC#N)CC=C`, the growth was 102%.

Turning to `COc1ccc2c(c1)sc1nc(-c3ccccc3)c(-c3cccc4ccccc34)n12`, the growth is 0.248% (active).

Turning to `CC(C)c1nc2ccccc2n1CC(=O)N/N=C/c1cccc(O)c1`, the growth was 97.6%.

Regarding `CCCCCCCC/C=C\CCCCCCCC(=O)OCCCCCC`, the growth is 109%.

Take `CCN(CC)c1ccc(/C=N/NC(=O)c2ccc(S(C)(=O)=O)cc2)c(O)c1`: the growth was 4.01% (active).

For the molecule `CC(=O)CC(c1ccc([N+](=O)[O-])cc1)c1c(O)c2ccccc2oc1=O` (centres undefined), the growth was 97.1%.

With `CC1CCCN(CCCCOc2ccc(-c3ccc(C#N)cc3)cc2)C1` (centres undefined), the growth is 98.4%.

Turning to `Cn1c(-c2ccccc2)cc(=O)n1-c1ccccc1`, the growth is 101%.

Consider `O=C(NCCN1CCCC1)n1cc(-c2ccncc2)c(-c2cc(O)cc(Cl)c2)n1`, for which the growth was 77.9%.

Turning to `C(=Nc1ccc(-c2ccc(N=Cc3ccccc3)cc2)cc1)c1ccccc1`, the growth is 107%.
